Compound activity: PubChem, National Center for Advancing Translational Sciences (NCATS)
Rows were chosen to be rich in hits. Some 0.4% of all compounds tested hit in one or more screens of this group.
EPAC1 agonist: activates human EPAC1 exchange factor; O95398; AID 720707; EPAC1 agonist qHTS, biochemical assay; response scale: 100% = response to 6.5 mM cAMP; Potency, µM (highest dose often 154 µM), inactives show at the top dose activation, usual class: activators; 360,000 compounds, 0.073% hits; further: nearly all actives have a fitted effect of over 60% in size
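Nucleotide exchange by EPAC1 (100 nM) on Rap1B–BODIPY-GDP (250 nM) in the presence of 50 uM GDP is tracked fluorescently at 480/540 nm over 30 min. Signals are normalized to a 6.5 mM cAMP control.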
EPAC2 antagonist: EPAC2 (human) antagonism; Q8WZA2; EPAC2 GEF exchange of Rap1B-BODIPY-GDP, fluorescence; Potency, µM (titrated, usually from 114 µM), for the others: top-dose activity, negative = inhibition, usual class: inhibitors; 360,000 compounds, 0.18% hits; further: on the % scale 0 is the no-effect control and ±100 the full control effect; nearly all actives have a fitted effect of over 45% in size
Target sequence (Q8WZA2 whole entry, looked up): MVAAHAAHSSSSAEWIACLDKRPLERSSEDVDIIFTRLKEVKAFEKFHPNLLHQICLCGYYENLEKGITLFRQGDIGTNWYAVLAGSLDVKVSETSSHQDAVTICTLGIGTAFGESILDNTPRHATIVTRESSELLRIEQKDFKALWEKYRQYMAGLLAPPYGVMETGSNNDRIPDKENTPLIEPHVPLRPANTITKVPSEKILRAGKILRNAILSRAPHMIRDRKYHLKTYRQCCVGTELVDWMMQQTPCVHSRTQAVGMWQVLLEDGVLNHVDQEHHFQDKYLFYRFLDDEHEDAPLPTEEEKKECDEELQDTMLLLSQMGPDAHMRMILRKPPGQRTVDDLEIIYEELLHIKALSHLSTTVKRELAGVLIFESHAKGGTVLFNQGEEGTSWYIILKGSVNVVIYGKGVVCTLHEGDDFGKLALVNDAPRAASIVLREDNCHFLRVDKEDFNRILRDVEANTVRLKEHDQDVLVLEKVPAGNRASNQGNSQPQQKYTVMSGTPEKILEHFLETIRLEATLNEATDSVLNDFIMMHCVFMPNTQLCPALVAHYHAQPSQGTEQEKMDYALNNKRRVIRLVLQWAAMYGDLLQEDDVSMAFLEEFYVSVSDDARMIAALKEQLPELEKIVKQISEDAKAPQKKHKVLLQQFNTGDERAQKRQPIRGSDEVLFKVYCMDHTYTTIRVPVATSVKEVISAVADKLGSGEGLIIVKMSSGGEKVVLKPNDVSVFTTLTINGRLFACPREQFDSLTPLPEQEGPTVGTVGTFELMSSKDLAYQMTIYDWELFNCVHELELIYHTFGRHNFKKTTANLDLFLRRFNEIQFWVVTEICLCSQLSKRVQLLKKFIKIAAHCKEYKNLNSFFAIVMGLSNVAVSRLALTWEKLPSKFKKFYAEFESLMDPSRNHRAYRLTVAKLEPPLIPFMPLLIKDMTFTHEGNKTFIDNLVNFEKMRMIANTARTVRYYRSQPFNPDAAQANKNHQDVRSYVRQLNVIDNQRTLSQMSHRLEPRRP
EPAC1 antag: EPAC1 (human) antagonism; O95398; EPAC1 GEF assay, Rap1b-BODIPY-GDP exchange fluorescence; Potency, µM (doses to about 115 µM), without a hit: top-dose activity change, negative = inhibition, actives largely listed as inhibitors; 360,000 compounds, 0.14% hits; AID 720709;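 further: plate controls were vehicle for no effect and positive control for full effect; nearly all actives have a fitted effect of over 50% in size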
EPAC2 ag: activates human EPAC2 exchange factor. Potency, µM (highest dose often 154 µM), for inactives: top-dose activation, actives largely listed as activators. AID 720711. Q8WZA2. EPAC2 activation, biochemical qHTS; response scale: 100% = 6.5 mM cAMP response. 360,000 compounds, 0.079% hits; further: nearly all actives have a fitted effect of over 50% in size
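Compounds were added across a concentration range to EPAC2 (100 nM), RAP1B-BODIPY-GDP (250 nM) and GDP (50 uM). After 5 min at room temperature, fluorescence was recorded at 5-min intervals for 30 min.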
RGS4 inhibitor: blocks human RGS4-accelerated GTP hydrolysis; P49798; Transcreener GDP fluorescence polarization, RGS4-accelerated GTP hydrolysis; Potency, µM (highest dose often 114 µM), for inactives: at the highest dose activity change, negative = inhibition, usual class: inhibitors; 390,000 compounds, 0.039% hits; further: on the % scale 0 is the no-effect control and ±100 the full control effect; nearly all actives have a fitted effect of over 75% in size
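MLSMR compounds (23 nl, pin-transferred) preincubated 10 min at room temperature with a 500nM (2x) first reagent, then RGS4 at 900nM (2x) plus Transcreener GDP mix added; fluorescence polarization (620/688 nm) read before and after 90 min at 30 °C.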
ERG-DNA inh: inhibitors of human ERG Ets domain-DNA interaction; Potency, µM (doses to about 76.9 µM), for the others: top-dose FP activity, negative = inhibition, actives largely listed as inhibitors; 370,000 compounds, 0.028% hits; AID 624246; fluorescence polarization, His-ERG Ets domain / labelled DNA; active means well fitted inhibition curve with a large enough effect in the polarisation, with a control signal flat; inconclusive means small, poorly fitted or top-dose-only effect, or effect the other way, or a change in a side signal; inactive means no such curve, though single readings can be large or run the other way; the % refers to the polarisation;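 further: polarization taken with two DNA probes labelled with fluorescein and Texas red; % of control where 0% means no effect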
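His-tagged ERG Ets domain (1 uM in the protein solution; 300mM KCl, 50mM Tris-HCl, 1mM EDTA, 1mM DTT, pH 7.5) received compound, then a probe mix of 5 nM fluorescein-DNA and 100nM Texas-615-DNA. Fluorescence polarization was read for both dyes.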
Numbers without * were called inactive; ? = inconclusive; . = not tested or not shown; ! = not confirmed by another sample; [ ] = remark or other dose. Unless noted, the call rests on the fitted dose curve; in most records, active means well fitted curve in the direction sought with a large enough effect; inconclusive means small, poorly fitted or top-dose-only effect, or another doubt; inactive means no such curve, though single readings can be large; an effect the other way counts as inactive or inconclusive. Potency means the concentration at half of the fitted maximal effect.

SMILES	EPAC1 agonist	EPAC2 antagonist	EPAC1 antag	EPAC2 ag	RGS4 inhibitor	ERG-DNA inh
COc1ccc(OC)c(NC(=O)C2CCCN(S(=O)(=O)c3ccc4[nH]c(=O)ccc4c3)C2)c1 (stereo not given)	.	.	.	.	-7.3%	2.3%
C[C@](N)(Cc1ccc(O)c(O)c1)C(=O)O	-8.2%	-15.9%	?	4.3%	26.7µM*!	1.5%
COc1cccc(/C=C2\SC(=S)N(NS(=O)(=O)c3ccccc3)C2=O)c1OC	8.0%	?	50.1µM*	1.4%	-3.4%	-5.9%
Cc1cccn2c(Nc3ccc4c(c3)OCCO4)c(-c3ccc(Br)o3)nc12	.	.	.	.	-27.0%	-0.4%
Cc1ccc(Cl)cc1-n1c(=O)cc(N2CCN(c3ccccc3)CC2)[nH]c1=O	.	.	.	.	2.7%	-0.3%
COC(=O)/N=C(/Cc1ccc(OC)cc1)c1ccc(OC)cc1	9.4%	56.2µM*	-7.6%	13.8%	-11.5%	8.2%
CCCCc1ccc(NC(=O)Nc2cc(C)nn2C)cc1	-0.1%	-10.8%	-20.9%	-3.0%	-0.6%	31.6µM*
O=C(Nc1ccc(Cl)cc1C(=O)O)c1ccc2c(c1)C(=O)N(Cc1ccco1)C2=O	3.6%	?	79.4µM*	0.9%	-18.4%	-2.3%
CCc1ccc(NC(=O)C2CCN(C(=O)N3CC(CC)Oc4ccccc43)CC2)cc1 (stereo not given)	.	.	.	.	-5.8%	0.4%
Cc1nn(CCc2nn[nH]n2)c2nc(-c3ccc(Br)cc3)cc(C(F)(F)F)c12	-14.5%	31.6µM*	-28.0%	-19.7%	-5.5%	-1.7%
COC(=O)c1cn(C(=O)c2ccccc2Cl)c2ccccc12	6.7%	28.2µM*	12.7%	14.5%	1.0%	-0.3%
Cc1nc(S/C(=C/c2ccc(-c3cc(Cl)ccc3C)o2)C(=O)O)n[nH]1	3.5%	?	1.5%	-13.3%	-55.6%[56.9 µM]	26.2%
CC(=O)Oc1ccc2c(c1)C(=O)c1ccccc1CO2	2.9%	-0.9%	-3.8%	9.3%	20.4%	-15.4%
Nc1c2c(=O)[nH]c(O)cc2nn1-c1ccccc1	13.3%	7.5%	89.1µM*	10.4%	-13.2%	-0.4%
CCc1c(C)sc(NC(=O)c2cc(-c3ccc(OC)cc3)on2)c1C#N	.	.	.	.	-31.9%	-2.8%
CCOC(=O)c1cc2c(ccn2C)n1CC(=O)N1CCN(c2ccc(F)cc2)CC1	-11.2%	3.9%	2.1%	-3.3%	-3.2%	4.3%
O=C(CCc1ccc(O)cc1)c1c(O)cc(O)cc1O	-15.9%	6.7%	-7.3%	2.6%	18.9µM*!	9.7%
COCCCn1c(=O)/c(=C\c2ccccc2OC(C)C)s/c1=C(/C#N)C(=O)Nc1ccc(C(=O)O)cc1	112µM*	-6.6%	19.2%	-4.9%	-12.0%	18.3%
O=C(O)C(c1ccccc1)N1C(=O)/C(=C/c2cccs2)SC1=S (stereo not given)	-1.8%	56.2µM*	-18.3%	-10.9%	-45.4%	-12.8%
Cc1ccc(CNC(=O)CCCn2c(=O)[nH]c3ccc(Br)cc3c2=O)cc1	.	.	.	.	-15.6%	-2.5%
CCCCCCCCCCCCN1[C@@H](CC(=O)O)c2cc(C(F)(F)F)ccc2S1(=O)=O	-39.4%	?	79.4µM*	-12.5%	-1.7%	13.9%
Cc1c(-c2nc(-c3ccc4c(c3)OCO4)no2)nnn1-c1ccc(C(C)C)cc1	.	.	.	.	-15.6%	-23.2%
O=C(O)c1ccc(N2CCCCCC2)c(N2C(=O)c3ccccc3C2=O)c1	1.8%	3.6%	6.7%	-0.9%	-20.1%	?
N#C/C(=C/c1ccc(N2CCCCC2)o1)C(=O)Nc1ccc2ccccc2c1	23.5%	18.7%	47.9%	6.4%	-42.5%	?
Cc1ccc(CNC(=O)c2cccc3c2C(=O)c2ccc(N4CCOCC4)cc2S3(=O)=O)cc1	-25.7%	44.0%	-22.6%	-0.5%	-31.1%	7.4%
SMILES	EPAC1 agonist	EPAC2 antagonist	EPAC1 antag	EPAC2 ag	RGS4 inhibitor	ERG-DNA inh
COC(=O)c1c(NC(=O)/C=C/c2ccc3c(c2)OCO3)sc(C)c1C	2.9%	0.6%	0.1%	5.8%	-12.1%	-8.5%
CCOC(=O)c1c(C)nc2sc(C(N)=O)c(N)c2c1-c1ccccc1	-7.1%	-3.1%	-3.5%	7.94µM*	-33.3%	9.3%
CCC[C@H]1CC(=O)C=C(c2ccsc2)ON1C(=O)OC(C)(C)C	-18.7%	17.8µM*	-9.6%	9.1%	-20.3%	-0.2%
CC1=CC(C)(C)N(C(=O)CCl)c2ccccc21	0.8%	?	-9.3%	6.3%	-0.7%	-5.8%
CCc1c(C)sc2c1CCN(C(=O)Nc1ccccc1Cl)C2c1ccc(OC)cc1 (stereo not given)	.	.	.	.	3.3%	-2.7%
O=C(Cc1c(Cl)cccc1Cl)Nc1ccc(S(=O)(=O)Nc2ncccn2)cc1	10.2%	10µM*	7.7%	4.4%	-12.1%	21.8%
COc1cc(/C=C2\SC(=S)N(CC(=O)O)C2=O)ccc1OS(=O)(=O)c1ccc(C)cc1	-11.5%	?	89.1µM*	-11.6%	?	64.5%
CCOc1ccc(C2C(C(N)=O)=C(C)Nc3nc(SCc4ccccc4F)nn32)cc1 (stereo not given)	.	.	.	.	-11.3%	-0.2%
O=C1Cc2ccccc2C(=O)N1	9.0%	?	56.2µM*	19.9%	.	.
Cc1ccnc(NS(=O)(=O)c2ccc(NC(=O)Cc3c(F)cccc3Cl)cc2)n1	-3.4%	?	-0.1%	7.1%	-21.9%	0.1%
O=C(c1ccc2c(c1)OCO2)c1cn(Cc2ccc(F)cc2)c2ccccc2c1=O	.	.	.	.	10.6%	3.5%
CCNC(=S)Nc1ccc(N2CCCCC2)cc1	7.3%	4.4%	7.5%	3.7%	-26.2%	6.2%
Cc1ccc(S(=O)(=O)NN2C(=O)/C(=C/c3ccc(F)cc3)SC2=S)cc1	-3.7%	-1.6%	-12.7%	6.2%	-9.9%	33.7%
COc1ccccc1C1SCCN1S(C)(=O)=O (stereo not given)	-2.5%	0.3%	-1.6%	7.94µM*	-12.4%	0.5%
O=C(CSc1nc2ccsc2c(=O)n1CC1CCC(C(=O)O)CC1)c1ccc(F)cc1 (stereo not given)	-6.1%	11.7%	5.7%	-2.5%	?	3.1%
N#C/C(=C/c1ccc(N2CCOCC2)o1)c1nc2ccccc2[nH]1	89.1µM*	46.4%	-7.4%	100µM*	-46.9%	?
O=S(=O)(O)c1cccc(N=Nc2c(O)ccc3ccccc23)c1	-2.1%	35.5µM*	-12.8%	-3.4%	-5.5%	28.1%
COc1ccc(OC)c(/C=C/c2nc3ccccc3[nH]c2=O)c1	89.1µM*	57.7%	68.3%	?	-26.1%	2.9%
Cc1cc2ccccc2n1CCNC(=O)C(C)(C)C	2.5%	9.0%	0.1%	7.8%	8.4%	22.4µM*
